Key:
Assay in all cases: log2 ratio of Biotin-Ahx-Ub-VS probe labelling (fragment/DMSO); higher = less target engagement (more negative = stronger competition), active = hit call of the paper (q ≤ 0.05, log2 ratio ≤ -1)
Conditions in all cases: compound concentration: 200 uM; treatment time: 3 h
USP42 = biological target: T1, USP42 (UniProt Q9H9J4)
T1 sequence (whole entry): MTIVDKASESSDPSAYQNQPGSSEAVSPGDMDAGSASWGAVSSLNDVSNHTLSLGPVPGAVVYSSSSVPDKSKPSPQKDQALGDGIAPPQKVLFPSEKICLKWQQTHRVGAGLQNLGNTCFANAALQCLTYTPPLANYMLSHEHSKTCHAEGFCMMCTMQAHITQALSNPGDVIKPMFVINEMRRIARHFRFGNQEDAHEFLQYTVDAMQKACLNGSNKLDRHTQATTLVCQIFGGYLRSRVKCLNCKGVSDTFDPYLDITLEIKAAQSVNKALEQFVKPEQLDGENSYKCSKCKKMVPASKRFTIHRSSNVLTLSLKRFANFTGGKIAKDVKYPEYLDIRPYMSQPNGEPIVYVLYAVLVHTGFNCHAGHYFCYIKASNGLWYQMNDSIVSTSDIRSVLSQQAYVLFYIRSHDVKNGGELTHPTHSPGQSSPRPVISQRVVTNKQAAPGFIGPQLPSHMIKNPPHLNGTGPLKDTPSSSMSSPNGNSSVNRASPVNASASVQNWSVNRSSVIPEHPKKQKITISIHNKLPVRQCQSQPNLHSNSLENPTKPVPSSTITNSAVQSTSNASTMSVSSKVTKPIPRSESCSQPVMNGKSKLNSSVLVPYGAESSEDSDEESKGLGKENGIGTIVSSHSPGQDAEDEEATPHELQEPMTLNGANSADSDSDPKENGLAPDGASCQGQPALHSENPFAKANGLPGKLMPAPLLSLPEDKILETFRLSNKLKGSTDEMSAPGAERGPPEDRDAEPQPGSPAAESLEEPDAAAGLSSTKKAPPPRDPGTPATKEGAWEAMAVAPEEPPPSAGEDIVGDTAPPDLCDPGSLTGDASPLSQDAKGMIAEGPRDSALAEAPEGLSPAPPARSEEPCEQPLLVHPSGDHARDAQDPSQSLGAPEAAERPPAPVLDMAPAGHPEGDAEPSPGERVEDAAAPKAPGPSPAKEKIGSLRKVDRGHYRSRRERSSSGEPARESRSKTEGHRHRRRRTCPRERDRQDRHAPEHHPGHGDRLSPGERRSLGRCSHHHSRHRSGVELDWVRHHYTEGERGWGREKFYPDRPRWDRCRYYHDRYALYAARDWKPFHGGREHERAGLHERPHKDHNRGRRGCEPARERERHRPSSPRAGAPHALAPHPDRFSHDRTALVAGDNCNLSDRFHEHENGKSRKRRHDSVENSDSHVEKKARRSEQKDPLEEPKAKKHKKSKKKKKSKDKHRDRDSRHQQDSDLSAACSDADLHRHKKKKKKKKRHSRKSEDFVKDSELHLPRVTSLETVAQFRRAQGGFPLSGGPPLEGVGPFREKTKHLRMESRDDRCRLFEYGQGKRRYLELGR
Method in brief: (§1)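 Using Biotin-Ahx-Ub-VS at 0.5 µM final for 1 h, DUBs were labelled in HEK293T lysate (495 µg per sample) that had first been treated in triplicate with fragment at 200 µM or vehicle for 3 h. NeutrAvidin enrichment, LysC and trypsin digestion and diaPASEF LC-MS/MS followed. Spectronaut label-free quantities were global-median-normalised. Values are average log2 fragment/vehicle ratios by unpaired t-test, using proteins with ≥2 unique peptides.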

USP46 = USP46 (UniProt P62068)
USP46, sequence (P62068 whole entry): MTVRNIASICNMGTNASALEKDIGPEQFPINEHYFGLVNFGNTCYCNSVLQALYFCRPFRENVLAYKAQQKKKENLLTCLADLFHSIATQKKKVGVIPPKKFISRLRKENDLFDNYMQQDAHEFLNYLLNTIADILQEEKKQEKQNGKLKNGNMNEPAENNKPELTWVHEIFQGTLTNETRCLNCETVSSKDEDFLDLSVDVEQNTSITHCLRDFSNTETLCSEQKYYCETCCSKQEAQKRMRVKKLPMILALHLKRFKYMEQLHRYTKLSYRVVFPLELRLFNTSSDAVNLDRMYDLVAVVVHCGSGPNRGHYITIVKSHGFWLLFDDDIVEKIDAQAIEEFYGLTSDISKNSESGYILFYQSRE
Method in brief: as §1

USP47 = biological target: T2, USP47 (UniProt Q96K76)
T2 sequence (whole entry): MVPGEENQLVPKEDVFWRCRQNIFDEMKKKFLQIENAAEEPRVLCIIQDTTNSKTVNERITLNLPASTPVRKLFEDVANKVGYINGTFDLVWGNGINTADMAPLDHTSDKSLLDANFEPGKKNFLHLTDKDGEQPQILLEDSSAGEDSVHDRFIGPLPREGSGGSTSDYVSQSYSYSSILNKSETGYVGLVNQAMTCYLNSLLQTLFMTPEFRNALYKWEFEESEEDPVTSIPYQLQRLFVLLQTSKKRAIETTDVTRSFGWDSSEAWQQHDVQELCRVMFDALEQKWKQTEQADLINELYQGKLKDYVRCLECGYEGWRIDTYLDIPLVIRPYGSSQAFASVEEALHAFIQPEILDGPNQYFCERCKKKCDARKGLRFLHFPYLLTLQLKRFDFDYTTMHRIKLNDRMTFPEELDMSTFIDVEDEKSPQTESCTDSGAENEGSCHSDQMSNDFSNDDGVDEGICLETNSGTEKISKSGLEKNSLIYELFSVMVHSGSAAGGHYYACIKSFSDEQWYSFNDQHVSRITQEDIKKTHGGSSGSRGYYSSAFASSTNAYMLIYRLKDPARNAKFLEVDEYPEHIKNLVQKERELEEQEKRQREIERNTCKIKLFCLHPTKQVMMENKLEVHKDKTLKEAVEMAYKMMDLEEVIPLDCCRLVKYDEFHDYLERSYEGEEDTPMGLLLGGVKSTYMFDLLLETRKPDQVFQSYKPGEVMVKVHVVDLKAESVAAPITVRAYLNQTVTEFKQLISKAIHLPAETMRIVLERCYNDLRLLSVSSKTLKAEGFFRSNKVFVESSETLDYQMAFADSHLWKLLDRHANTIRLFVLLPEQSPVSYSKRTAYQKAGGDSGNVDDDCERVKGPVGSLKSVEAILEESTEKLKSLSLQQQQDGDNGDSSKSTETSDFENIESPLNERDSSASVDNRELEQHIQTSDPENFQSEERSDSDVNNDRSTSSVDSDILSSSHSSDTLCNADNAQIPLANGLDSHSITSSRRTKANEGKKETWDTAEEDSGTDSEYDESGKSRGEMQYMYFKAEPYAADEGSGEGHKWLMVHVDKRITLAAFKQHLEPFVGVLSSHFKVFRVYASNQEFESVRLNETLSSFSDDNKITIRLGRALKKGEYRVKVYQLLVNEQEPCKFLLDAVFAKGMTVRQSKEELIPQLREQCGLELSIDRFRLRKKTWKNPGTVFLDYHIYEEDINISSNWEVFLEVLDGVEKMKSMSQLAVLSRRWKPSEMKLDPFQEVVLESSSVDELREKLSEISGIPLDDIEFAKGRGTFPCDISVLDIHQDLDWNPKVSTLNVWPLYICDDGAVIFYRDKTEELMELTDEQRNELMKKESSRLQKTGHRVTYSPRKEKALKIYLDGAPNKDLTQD
Method in brief: as §1

USP48 = biological target: T3, USP48 (UniProt Q86UV5)
T3 sequence (whole entry): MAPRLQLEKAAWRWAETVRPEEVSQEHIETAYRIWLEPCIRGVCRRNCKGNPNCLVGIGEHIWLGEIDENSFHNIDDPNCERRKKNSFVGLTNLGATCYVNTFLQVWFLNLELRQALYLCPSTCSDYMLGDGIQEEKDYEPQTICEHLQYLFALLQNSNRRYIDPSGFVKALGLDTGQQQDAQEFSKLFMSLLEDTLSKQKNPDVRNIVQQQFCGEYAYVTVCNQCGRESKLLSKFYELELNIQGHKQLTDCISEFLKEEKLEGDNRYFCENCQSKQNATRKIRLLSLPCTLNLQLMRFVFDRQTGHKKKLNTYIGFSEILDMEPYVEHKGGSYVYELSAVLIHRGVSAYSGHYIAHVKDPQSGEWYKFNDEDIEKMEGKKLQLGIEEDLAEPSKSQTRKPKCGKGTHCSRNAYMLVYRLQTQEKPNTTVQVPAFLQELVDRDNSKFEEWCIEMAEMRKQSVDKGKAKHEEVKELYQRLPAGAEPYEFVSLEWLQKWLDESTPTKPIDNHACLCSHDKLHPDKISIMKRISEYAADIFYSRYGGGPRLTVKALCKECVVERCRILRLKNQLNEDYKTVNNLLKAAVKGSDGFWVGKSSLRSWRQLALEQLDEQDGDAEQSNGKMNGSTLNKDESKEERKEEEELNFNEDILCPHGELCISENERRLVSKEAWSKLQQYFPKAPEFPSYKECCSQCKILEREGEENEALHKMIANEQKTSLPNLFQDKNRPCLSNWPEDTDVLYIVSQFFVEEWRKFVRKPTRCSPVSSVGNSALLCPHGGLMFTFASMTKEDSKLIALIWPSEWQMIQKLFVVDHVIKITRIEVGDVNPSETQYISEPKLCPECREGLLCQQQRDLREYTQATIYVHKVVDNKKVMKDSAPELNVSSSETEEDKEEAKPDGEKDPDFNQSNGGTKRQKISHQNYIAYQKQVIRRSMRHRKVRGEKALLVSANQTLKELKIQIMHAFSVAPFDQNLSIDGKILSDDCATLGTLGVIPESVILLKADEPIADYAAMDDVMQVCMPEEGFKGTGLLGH
Method in brief: as §1

USP5 = biological target: T4, USP5 (UniProt P45974)
T4 sequence (whole entry): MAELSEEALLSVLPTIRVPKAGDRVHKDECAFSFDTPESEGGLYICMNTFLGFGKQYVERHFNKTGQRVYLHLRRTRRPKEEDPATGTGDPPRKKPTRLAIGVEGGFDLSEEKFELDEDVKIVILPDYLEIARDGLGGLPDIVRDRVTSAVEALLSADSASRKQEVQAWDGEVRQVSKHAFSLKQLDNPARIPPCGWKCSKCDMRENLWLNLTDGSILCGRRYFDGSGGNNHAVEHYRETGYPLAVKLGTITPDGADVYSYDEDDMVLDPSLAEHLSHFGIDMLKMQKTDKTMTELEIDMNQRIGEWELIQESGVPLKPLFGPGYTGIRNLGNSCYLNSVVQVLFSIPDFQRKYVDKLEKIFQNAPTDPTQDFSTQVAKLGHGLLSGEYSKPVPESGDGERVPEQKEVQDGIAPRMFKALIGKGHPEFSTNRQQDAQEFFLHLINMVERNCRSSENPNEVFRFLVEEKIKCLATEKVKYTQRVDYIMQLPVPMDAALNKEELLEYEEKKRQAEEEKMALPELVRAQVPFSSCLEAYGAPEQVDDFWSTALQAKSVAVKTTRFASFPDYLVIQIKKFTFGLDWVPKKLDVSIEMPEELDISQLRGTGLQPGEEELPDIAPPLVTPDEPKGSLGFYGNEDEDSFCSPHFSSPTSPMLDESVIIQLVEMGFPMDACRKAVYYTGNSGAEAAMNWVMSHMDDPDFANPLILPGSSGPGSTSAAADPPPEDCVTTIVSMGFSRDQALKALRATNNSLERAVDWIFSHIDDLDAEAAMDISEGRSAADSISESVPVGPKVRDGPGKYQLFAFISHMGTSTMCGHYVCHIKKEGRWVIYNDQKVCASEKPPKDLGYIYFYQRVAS
Method in brief: as §1

USP54 = USP54 (UniProt Q70EL1)
USP54, sequence (Q70EL1 whole entry): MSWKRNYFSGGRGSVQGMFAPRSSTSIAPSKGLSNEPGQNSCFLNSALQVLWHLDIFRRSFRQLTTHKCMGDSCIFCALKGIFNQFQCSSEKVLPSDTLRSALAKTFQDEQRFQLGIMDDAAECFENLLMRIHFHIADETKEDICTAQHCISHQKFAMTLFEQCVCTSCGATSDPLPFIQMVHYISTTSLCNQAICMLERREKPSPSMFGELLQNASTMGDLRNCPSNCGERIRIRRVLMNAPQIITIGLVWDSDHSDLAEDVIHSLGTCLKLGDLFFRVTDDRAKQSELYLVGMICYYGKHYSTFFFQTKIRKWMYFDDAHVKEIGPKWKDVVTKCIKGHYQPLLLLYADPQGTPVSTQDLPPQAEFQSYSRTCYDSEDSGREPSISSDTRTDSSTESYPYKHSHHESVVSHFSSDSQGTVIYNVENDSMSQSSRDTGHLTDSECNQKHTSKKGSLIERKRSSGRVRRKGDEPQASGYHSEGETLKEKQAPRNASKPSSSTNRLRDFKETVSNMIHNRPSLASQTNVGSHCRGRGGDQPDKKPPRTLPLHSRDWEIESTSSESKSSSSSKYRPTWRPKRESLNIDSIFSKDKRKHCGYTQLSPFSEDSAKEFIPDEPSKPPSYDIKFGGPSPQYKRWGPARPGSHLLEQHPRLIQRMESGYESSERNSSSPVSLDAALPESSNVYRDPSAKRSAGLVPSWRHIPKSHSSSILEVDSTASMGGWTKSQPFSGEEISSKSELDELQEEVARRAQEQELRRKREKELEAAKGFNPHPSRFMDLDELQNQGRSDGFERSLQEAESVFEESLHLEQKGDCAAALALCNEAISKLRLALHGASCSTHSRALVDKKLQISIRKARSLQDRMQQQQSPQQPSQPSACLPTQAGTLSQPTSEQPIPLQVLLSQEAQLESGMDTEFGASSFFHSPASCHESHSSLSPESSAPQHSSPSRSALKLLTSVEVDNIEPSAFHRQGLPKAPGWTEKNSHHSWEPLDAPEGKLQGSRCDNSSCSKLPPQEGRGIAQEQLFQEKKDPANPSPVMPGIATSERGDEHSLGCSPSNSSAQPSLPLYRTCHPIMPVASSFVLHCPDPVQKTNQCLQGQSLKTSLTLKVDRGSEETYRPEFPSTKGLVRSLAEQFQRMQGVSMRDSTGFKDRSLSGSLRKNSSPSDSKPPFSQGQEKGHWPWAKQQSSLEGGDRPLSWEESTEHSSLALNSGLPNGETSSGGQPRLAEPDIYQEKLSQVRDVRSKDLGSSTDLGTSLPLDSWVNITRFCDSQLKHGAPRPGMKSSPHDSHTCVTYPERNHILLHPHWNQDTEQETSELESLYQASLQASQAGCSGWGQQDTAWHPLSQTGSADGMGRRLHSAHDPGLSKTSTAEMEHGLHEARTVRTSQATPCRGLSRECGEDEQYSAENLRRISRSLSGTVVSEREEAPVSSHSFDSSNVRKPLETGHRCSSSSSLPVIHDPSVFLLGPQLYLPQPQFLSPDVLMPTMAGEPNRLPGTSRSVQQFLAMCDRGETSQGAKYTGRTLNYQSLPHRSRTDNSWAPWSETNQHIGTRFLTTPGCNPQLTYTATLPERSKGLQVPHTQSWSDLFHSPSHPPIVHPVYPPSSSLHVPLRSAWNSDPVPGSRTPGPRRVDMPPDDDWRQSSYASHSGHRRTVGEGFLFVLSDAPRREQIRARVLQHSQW
Method in brief: as §1

USP7 = USP7 (UniProt Q93009)
Method in brief: as §1

USP8 = biological target: T5, USP8 (UniProt P40818)
T5 sequence (whole entry): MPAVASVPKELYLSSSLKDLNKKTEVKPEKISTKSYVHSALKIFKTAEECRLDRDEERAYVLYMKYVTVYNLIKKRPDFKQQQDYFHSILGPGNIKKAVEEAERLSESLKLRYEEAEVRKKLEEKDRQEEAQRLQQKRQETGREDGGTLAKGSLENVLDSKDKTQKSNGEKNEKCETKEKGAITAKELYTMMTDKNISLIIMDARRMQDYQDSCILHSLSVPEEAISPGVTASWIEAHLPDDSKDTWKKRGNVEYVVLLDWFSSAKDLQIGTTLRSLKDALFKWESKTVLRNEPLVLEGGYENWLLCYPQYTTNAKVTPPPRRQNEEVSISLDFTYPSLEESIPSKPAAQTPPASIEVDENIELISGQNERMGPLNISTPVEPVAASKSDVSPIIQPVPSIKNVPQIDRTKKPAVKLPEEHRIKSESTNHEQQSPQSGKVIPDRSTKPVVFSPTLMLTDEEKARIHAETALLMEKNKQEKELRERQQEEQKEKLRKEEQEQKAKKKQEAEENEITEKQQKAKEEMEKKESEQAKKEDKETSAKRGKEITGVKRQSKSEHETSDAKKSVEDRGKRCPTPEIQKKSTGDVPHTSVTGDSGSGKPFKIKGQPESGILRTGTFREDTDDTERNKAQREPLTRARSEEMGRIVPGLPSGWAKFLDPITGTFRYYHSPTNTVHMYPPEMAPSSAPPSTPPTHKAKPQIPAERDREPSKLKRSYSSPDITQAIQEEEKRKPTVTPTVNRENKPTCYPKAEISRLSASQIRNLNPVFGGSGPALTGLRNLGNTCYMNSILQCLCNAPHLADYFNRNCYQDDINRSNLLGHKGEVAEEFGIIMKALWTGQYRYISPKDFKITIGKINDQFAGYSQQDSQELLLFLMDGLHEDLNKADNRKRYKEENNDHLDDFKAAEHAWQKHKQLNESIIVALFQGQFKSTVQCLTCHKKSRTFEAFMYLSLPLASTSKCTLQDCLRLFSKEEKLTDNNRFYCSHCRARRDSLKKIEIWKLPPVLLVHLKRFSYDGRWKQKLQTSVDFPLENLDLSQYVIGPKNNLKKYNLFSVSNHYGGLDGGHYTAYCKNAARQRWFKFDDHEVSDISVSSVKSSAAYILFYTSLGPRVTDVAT
Method in brief: as §1

USP9X = USP9X (UniProt Q93008)
USP9X, sequence (Q93008 whole entry): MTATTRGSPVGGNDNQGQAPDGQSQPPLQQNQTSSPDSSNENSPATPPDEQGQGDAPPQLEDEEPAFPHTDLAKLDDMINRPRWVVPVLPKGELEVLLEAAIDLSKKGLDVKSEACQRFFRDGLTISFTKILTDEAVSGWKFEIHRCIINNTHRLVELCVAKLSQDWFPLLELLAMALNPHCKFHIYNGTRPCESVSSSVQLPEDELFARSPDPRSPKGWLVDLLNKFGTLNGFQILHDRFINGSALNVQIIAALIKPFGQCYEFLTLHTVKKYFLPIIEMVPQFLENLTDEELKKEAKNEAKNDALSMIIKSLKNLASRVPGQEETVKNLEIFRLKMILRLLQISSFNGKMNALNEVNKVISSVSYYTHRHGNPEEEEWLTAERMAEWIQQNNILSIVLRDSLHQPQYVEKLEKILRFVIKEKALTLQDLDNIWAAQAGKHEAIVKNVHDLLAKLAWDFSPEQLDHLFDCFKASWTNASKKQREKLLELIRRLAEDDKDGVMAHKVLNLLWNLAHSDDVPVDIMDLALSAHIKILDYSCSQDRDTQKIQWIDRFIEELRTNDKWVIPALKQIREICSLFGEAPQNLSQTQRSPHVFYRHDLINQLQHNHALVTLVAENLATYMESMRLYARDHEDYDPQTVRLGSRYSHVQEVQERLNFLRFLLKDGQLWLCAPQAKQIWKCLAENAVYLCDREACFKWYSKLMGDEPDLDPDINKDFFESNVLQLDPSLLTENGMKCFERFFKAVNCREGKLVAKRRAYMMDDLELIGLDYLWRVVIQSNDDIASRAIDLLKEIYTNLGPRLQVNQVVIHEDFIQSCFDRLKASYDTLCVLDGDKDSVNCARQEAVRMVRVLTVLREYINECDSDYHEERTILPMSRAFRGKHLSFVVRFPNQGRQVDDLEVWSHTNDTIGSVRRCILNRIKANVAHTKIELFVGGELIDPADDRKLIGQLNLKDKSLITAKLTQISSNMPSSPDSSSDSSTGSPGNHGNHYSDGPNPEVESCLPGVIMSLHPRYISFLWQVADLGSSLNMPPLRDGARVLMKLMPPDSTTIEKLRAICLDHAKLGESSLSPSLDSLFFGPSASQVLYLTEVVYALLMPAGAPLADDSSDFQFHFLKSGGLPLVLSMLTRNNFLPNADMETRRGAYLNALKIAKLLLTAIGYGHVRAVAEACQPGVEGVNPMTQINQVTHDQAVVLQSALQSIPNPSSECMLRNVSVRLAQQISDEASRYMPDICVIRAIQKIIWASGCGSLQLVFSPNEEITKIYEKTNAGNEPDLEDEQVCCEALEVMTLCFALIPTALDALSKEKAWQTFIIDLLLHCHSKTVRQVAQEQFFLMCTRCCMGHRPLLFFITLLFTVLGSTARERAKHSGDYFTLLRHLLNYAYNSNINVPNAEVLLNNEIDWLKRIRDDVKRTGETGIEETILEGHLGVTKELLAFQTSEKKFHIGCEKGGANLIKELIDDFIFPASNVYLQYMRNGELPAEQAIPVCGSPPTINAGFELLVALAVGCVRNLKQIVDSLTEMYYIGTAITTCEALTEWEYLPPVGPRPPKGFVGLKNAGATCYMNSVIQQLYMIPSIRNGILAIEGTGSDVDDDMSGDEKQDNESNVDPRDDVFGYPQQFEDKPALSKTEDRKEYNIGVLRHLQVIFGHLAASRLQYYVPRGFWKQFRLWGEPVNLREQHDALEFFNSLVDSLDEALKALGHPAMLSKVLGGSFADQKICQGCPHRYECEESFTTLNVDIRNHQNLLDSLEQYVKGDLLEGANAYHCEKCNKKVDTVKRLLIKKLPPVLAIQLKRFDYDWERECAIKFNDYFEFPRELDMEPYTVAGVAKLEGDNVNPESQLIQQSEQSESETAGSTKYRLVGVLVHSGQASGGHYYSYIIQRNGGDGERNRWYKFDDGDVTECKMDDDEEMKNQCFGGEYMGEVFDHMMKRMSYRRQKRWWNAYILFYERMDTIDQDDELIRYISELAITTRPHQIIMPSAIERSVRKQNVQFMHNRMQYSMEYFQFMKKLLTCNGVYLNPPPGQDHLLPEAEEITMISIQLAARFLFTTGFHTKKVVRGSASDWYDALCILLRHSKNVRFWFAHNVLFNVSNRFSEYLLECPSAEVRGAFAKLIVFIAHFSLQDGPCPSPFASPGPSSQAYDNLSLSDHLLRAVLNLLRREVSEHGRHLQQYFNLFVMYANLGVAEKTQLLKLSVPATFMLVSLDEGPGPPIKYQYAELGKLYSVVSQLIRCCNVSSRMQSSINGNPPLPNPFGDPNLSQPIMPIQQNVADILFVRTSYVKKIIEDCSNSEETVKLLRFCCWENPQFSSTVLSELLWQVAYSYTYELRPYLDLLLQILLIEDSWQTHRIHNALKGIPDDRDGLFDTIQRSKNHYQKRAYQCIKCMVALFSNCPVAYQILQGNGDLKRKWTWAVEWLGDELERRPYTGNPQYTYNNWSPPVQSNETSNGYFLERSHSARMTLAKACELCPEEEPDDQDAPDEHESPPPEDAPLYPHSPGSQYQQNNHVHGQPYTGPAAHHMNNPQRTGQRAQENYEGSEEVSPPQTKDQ
Method in brief: as §1

UniProt O00487 = biological target: UniProt O00487
UniProt O00487, sequence (O00487 whole entry): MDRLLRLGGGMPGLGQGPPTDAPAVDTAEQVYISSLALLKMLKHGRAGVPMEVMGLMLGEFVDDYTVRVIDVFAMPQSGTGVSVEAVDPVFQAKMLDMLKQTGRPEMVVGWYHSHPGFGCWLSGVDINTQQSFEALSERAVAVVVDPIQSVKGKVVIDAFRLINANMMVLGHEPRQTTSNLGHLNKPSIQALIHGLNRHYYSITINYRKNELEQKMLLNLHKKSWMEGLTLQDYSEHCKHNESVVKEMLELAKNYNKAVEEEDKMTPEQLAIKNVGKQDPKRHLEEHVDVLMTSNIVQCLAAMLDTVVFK
Method in brief: as §1

Measured: log2 ratio of Biotin-Ahx-Ub-VS probe labelling

Cc1ncc2c(n1)CCN(C(=O)CCl)C2
inactive: USP42 0.492 | USP46 -0.138 | USP47 0.296 | USP48 -0.0668 | USP5 -0.217 | USP54 -0.303 | USP7 -0.49 | USP8 -0.102 | USP9X -0.246 | UniProt O00487 0.0218

— the supplement of paper PMC11732987, “Enantioselective OTUD7B fragment discovery through chemoproteomics screening and high-throughput optimisation” (Communications Chemistry, 2025)
